Laboratory results taken from PubChem BioAssay AID1035475 (Broad Institute, 2014).
Measured potencies and affinities stand elsewhere. Results filed as inconclusive are left out. A number with no mark means an inactive call.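 Rule for the calls: active = fluorescent signal drops by 40% or more, counted as a hit; inconclusive = no clear call, values can overlap the other calls; inactive = the rest, including any activity in the opposite direction.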

Test: inhibitors of fibronectin matrix deposition, dose response, AH1F cells, Alexa488-FN fluorescence, cherry-picks (AID 1035475);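 note: AH1F fibroblasts incorporating labeled fibronectin into their extracellular matrix; 0% = neutral control wells and -100% = wells without labeled fibronectin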
Details: AH1F fibroblasts, overnight; series mostly up to 35 µM; activity change, negative = inhibition: at the top concentration
In the case of CCC(C)(C)NC(=O)C(OC(=O)c1ccco1)c1ccccc1OC (stereo not drawn), the “activity change, negative = inhibition” value is reported as 11.6%. In the case of CCCc1cc(C(=O)OC)c(NC(=O)CCC(=O)O)s1, the “activity change, negative = inhibition” value is reported as -15.6%. For N#C[C@H]1[C@@H](c2ccccc2C2=CCCCC2)[C@H](CO)N1S(=O)(=O)c1ccccc1, the “activity change, negative = inhibition” value was 34.4% [at 30 µM]. For COCC(=O)Nc1ccc2c(c1)C(=O)N(C)[C@H]1CC[C@H](CC(=O)NCc3ccccc3Cl)O[C@H]1CO2, the “activity change, negative = inhibition” value was 12.8%. In the case of COC(=O)C[C@@H]1CC[C@@H]2[C@H](COc3ccc(NC(=O)Cc4cccs4)cc3C(=O)N2C)O1, the “activity change, negative = inhibition” value is reported as 7.52%. In the case of CO[C@H]1CN(C)C(=O)c2cc(NC(=O)Nc3ccc(Cl)c(Cl)c3)ccc2OC[C@@H](C)NC[C@@H]1C, the “activity change, negative = inhibition” value is reported as 13.7%. For N#C[C@@H]1[C@@H](c2ccccc2C2=CCCCC2)[C@@H](CO)N1S(=O)(=O)c1ccccc1, the “activity change, negative = inhibition” value was 35.2% [at 30 µM]. With Cc1ccc(S(=O)(=O)N2CC3(C)CN(S(=O)(=O)c4ccc(C)cc4)CC(C)(C2)C3=O)cc1 the “activity change, negative = inhibition” value was 6.47%. For C[C@H]1CN([C@@H](C)CO)C(=O)c2cc(-c3ccccc3)cnc2O[C@H]1CN(C)Cc1ccccc1, the “activity change, negative = inhibition” value was 34.5%. For C[C@H](CO)N1C[C@H](C)[C@H](CN(C)Cc2ccc(-c3ccccc3)cc2)Oc2ccc(NC(=O)C3CCCCC3)cc2C1=O, the “activity change, negative = inhibition” value was 32.1% [at 30 µM]. In the case of CO[C@H]1CN(C)C(=O)c2cc(NC(=O)Nc3cc(Cl)cc(Cl)c3)ccc2OC[C@@H](C)NC[C@@H]1C, the “activity change, negative = inhibition” value is reported as 9.01%. With Cc1ccc([N+](=O)[O-])cc1NC(=O)CN(C(=O)c1ccccc1Cl)C1CCCCC1 the “activity change, negative = inhibition” value was -14.8%. In the case of C[C@@H]1CN([C@H](C)CO)C(=O)c2cc(-c3ccccc3)cnc2O[C@H]1CN(C)C(=O)c1cccc(F)c1, the “activity change, negative = inhibition” value is reported as 27.5%.
